In PubChem BioAssay (NCI) one finds growth data, which are given here for 36 molecules.

This is part of a sample that, as a whole, favours compounds with a hit. Of some 83,000 tested, about 20% had one in any assay.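 Note: values are percent growth. 100 is the growth of untreated cells, values between 100 and 0 indicate rising inhibition; between -100 and 0 indicates cell death.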 Activity calls are given as the source filed them. How the source made its calls: active means growth percent below 10; inactive means the rest.

In the assay the test system is HL-60(TB) leukemia. The assay can be described thus: NCI-60 one-dose screen, 48 h (100 = growth as untreated, 0 = no growth, -100 = all killed). Particulars: 10 µM unless noted.
As for `CC(O)CN(CC(C)O)c1ccc2c(c1)Cc1cc([N+](=O)[O-])ccc1-2` (stereo unspecified), the growth is 74.5% (inactive).
Turning to `Cc1ccc(C2CC(c3nc(-c4ccc(Cl)cc4)oc3C)=NN2C(=O)c2ccncc2)cc1` (stereo unspecified), the growth was 97.7% (inactive).
Next, `COc1cccc(OC)c1Oc1c(-c2nc3ccccc3s2)c(C)nn1-c1ccccc1`: 81.8% (inactive); `C=CCN1C(=O)c2cccc3c(-c4ccc5c(c4)ncn5C4CCCCC4)ccc(c23)C1=O`: 25.5% (inactive).
Take `O=C1/C(=C/c2cc(F)cc(F)c2)Cc2cc(F)cc(F)c21`: the growth is 122% (inactive).
Next, `Cn1cnc([N+](=O)[O-])c1S(=O)(=O)Oc1ccc(Cl)cc1`: -35.2% (active); `CC(Cc1cccc(C(F)(F)F)c1)NCCOC(=O)c1ccccc1` (stereo unspecified): 102% (inactive).
On to `COc1ccc(CNC(=O)C(O)C(Cc2ccccc2)NC(=O)c2[nH]c3ccccc3c(=O)c2C)cc1OC` (stereo unspecified), for which the growth was 97.3% (inactive).
The figure for `CN1CC(c2ccccc2)C(C(=O)c2ccc(Br)cc2)C12C(=O)Nc1ccccc12` (stereo unspecified) is 99.8% (inactive).
The figure for `c1ccc2cc(Cn3cc(CSc4nc5ccccc5s4)nn3)ccc2c1` is 102% (inactive); for `Clc1nc(Cl)c2ncn(CC#CCn3cnc4c(Cl)nc(Cl)nc43)c2n1` it is -58.3% (active).
For the molecule `Oc1c(CNCCNCc2cc(Cl)cc(Cc3ccccc3)c2O)cc(Cl)cc1Cc1ccccc1`, the growth is -0.262% (active).
Next, `O=c1c(/C=C/c2ccco2)nnc2sc(Nc3ccc(Cl)cc3)nn12`: 101% (inactive).
Next, `O=C1OCC2=C1C(c1cccc(C(F)(F)F)c1)c1cc3c(cc1N2CCO)OCO3` (stereo unspecified): -24.9% (active); `CO[C@H]1C[C@@H]2CC[C@@H](C)[C@@](O)(O2)C(=O)C(=O)N2CCCC[C@H]2C(=O)O[C@H]([C@H](C)C[C@@H]2CC[C@@H](O)[C@H](OC)C2)CC(=O)[C@H](C)C=C(C)[C@@H](O)[C@@H](OC)C(=O)[C@H](C)C[C@H](C)/C=C/C=C/C=C1C`: 83% (inactive); `COc1ccccc1NC(=O)c1ccc(/C=C/C(=O)c2nccn2C)cc1`: -9.45% (active).
Next, `CCOC(=O)c1cnn2c3ccccc3n(S(=O)(=O)c3ccc(OC)cc3)c12`: 4.77% (active); `Cc1c(CC(=O)OCCO)cc(-c2ccc(Cl)cc2)n1-c1ccccc1`: 95.7% (inactive); `COc1cccc(CNc2nnc(C)c(C)n2)c1O`: 95.9% (inactive).
For `CC1=C[C@H]2c3c(c(O)c(O)c4oc5cc(O)ccc5c(=O)c34)[C@H](c3cc(O)c(O)c4oc5cc(O)ccc5c(=O)c34)[C@H]2C(C)(C)C1`, the growth was 17.8% (inactive).
Next, `O=C1c2cc3c(cc2-c2c1c1ccc(Cl)cc1c(=O)n2CCCN1CCOCC1)OCO3`: 16.7% (inactive).
Next, `Nc1cc(N)c2nc(NCCc3ccc(Cl)c(Cl)c3)cnc2c1`: -74.3% (active); `COc1cccc(-c2nc3sccn3c2-c2ccnc(NCCCNS(=O)(=O)c3cccc(F)c3)c2)c1`: -26.9% (active); `Clc1cc(Cl)cc(Nc2ccc3c(OCCCN4CCOCC4)cccc3n2)c1`: 50.5% (inactive).
Next, `COc1ccc(-c2nc3sccn3c2-c2nc3c([nH]2)C(=O)c2ccccc2C3=O)cc1`: 94% (inactive); `COc1cc(/C=C\c2cc(OC)c(OC)c(OC)c2)cc(N/C=C\C(=O)c2c[nH]c3ccccc23)c1OC`: -30% (active); `Nc1ncnc2c1ncn2C1OC(CO)C2OC21` (stereo unspecified): 114% (inactive).
As for `CCOC(=O)C1CN(Cc2ccccc2)C(=O)C1=O` (stereo unspecified), the growth is 7.35% (active).
For `COc1ccc(Nc2ncccc2NC(=O)c2cn(Cc3cccc(Oc4ccccc4)c3)nn2)cc1OC`, the growth was 55.8% (inactive).
Next, `C#Cc1cccc(Nc2ncnc3cc(OCCOC)c(OCCOC)cc23)c1`: 49.2% (inactive).
Next, `CC1(C)CC[C@]2(C(=O)O)CC[C@]3(C)C(=CC[C@@H]4[C@@]5(C)C/C(=C/c6cccnc6)[C@H](O)C(C)(C)[C@@H]5CC[C@]43C)[C@@H]2C1`: -8.82% [100 µM] (active).
For `Clc1ccc(-c2n[nH]c3c2Cc2ccccc2-3)cc1Cl`, the growth was 100% (inactive).
As for `CC(=O)Nc1ccc2c(c1)C(=O)c1cccc(C(=O)O)c1-2`, the growth is 97.2% (inactive).
The figure for `CCOC(=N)c1ccc(C(=N)OCC)cc1` is 101% (inactive).
The figure for `Cc1ccc2nc(-[n+]3cc4ccccc4cc3C)ccc2c1` is 0.144% (active); for `C[C@@H]1CC[C@@H]2[C@@H]1[C@H](OC(=O)/C=C/c1ccccc1)[C@]1(c3ccccc3)C[C@@H](OC(=O)CO)[C@@]2(C)O1` it is 105% (inactive).
